# Data from PubChem BioAssay (Tox21).
# Values joined by “and” are separate entries in the source; they are usually repeats but may differ in a detail not shown here. Equal values may be shown once. More than one record can exist for a structure, and the calls need not agree. Active and inactive are the calls of the source. Entries that show only a call come without a potency. Unless noted, calls come from the whole dose curve; as a rule, active = well fitted curve in the direction sought with a large enough effect in the repeat runs; inconclusive = weak or mixed curves; inactive = no such curve, though single readings can be large; an effect the other way counts as inactive or inconclusive.
# Tests used:
# [1] = qHTS assay to identify small molecule antagonists of the glucocorticoid receptor (GR) signaling pathway - cell viability counter screen (AID 720693); note: nearly all actives have a fitted effect of over 55% in size; note: potency is the fitted concentration of half-maximal effect
# [2] = qHTS assay for identifying genotoxic compounds that show differential cytotoxicity against isogenic chicken DT40 cell lines with known DNA damage response pathways - wild type cell line (AID 743012); note: nearly all actives have a fitted effect of over 60% in size; note: potency is the fitted concentration of half-maximal effect
# Outline: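 Endpoint: CellTiter-Glo luminescence, 30 min RT. Cells: wild type DT40, 300/well. Exposure: compounds in DMSO, 40 h, 37 C/5% CO2, after ~0.5 h pre-incubation.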
# [3] = qHTS assay for identifying genotoxic compounds that show differential cytotoxicity against isogenic chicken DT40 cell lines with known DNA damage response pathways - Rev3 mutant cell line (AID 743014); note: nearly all actives have a fitted effect of over 55% in size; note: potency is the fitted concentration of half-maximal effect
# [4] = qHTS assay for identifying genotoxic compounds that show differential cytotoxicity against isogenic chicken DT40 cell lines with known DNA damage response pathways - Rad54/Ku70 mutant cell line (AID 743015); note: nearly all actives have a fitted effect of over 60% in size; note: potency is the fitted concentration of half-maximal effect
# [5] = qHTS assay to identify small molecule antagonists of the androgen receptor (AR) signaling pathway - cell viability counter screen (AID 743033; note: nearly all actives have a fitted effect of over 45% in size; note: potency is the fitted concentration of half-maximal effect)
# [6] = qHTS assay to identify small molecule antagonists of the androgen receptor (AR) signaling pathway using the MDA cell line - cell viability counter screen (AID 743041; note: nearly all actives have a fitted effect of over 45% in size)
# Outline: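 qHTS viability read-out; MDA-kb2 AR-luc; R1881-stimulated; 16 h exposure at 37C, 0% CO2; CellTiter-Fluor, 30 min; fluorescence intensity.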
# [7] = system: thyroid hormone receptor (rat, GH3 cells); assay: qHTS assay to identify small molecule agonists of the thyroid receptor (TR) signaling pathway (AID 743066; calls by dose curve)
# [8] = qHTS assay to identify small molecule antagonists of the estrogen receptor alpha (ER-alpha) signaling pathway - cell viability counter screen (AID 743074; calls by dose curve; note: nearly all actives have a fitted effect of over 45% in size; note: potency is the fitted concentration of half-maximal effect)
# [9] = qHTS assay to identify small molecule antagonists of the estrogen receptor alpha (ER-alpha) signaling pathway using the BG1 cell line - cell viability counter screen (AID 743081);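 note: compound given together with 17beta-estradiol as the ER stimulus; nearly all actives have a fitted effect of over 45% in size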; note: potency is the fitted concentration of half-maximal effect
# [10] = biological target: Aromatase (Homo sapiens) (UniProt P11511); assay: qHTS assay to identify aromatase inhibitors (AID 743083); note: nearly all actives have a fitted effect of over 55% in size; note: potency is the fitted concentration of half-maximal effect
# [11] = biological target: Estrogen receptor (Homo sapiens) (UniProt P03372); assay: qHTS assay to identify small molecule antagonists of the estrogen receptor alpha (ER-alpha) signaling pathway (AID 743069; active = well fitted curve in the direction sought with a large enough effect in the signal ratio in the repeat runs, not every such curve was filed as active; inconclusive = weak or mixed curves, or effect the other way; inactive = no such curve, though single readings can be large or run the other way; the % refers to the signal ratio; note: potency is the fitted concentration of half-maximal effect)
# Outline: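 Screening used a UAS-driven beta-lactamase reporter integrated into HEK293 cells expressing ER-alpha, stimulated with 17beta-estradiol alongside test compounds over 18 hr at 37C; signal came from LiveBLAzer B/G FRET fluorescence.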
# [12] = biological target: Estrogen receptor (Homo sapiens) (UniProt P03372); assay: qHTS assay to identify small molecule agonists of the estrogen receptor alpha (ER-alpha) signaling pathway (AID 743075; calls by dose curve; note: potency is the fitted concentration of half-maximal effect)
# [13] = biological target: Estrogen receptor (Homo sapiens) (UniProt P03372); assay: qHTS assay to identify small molecule agonists of the estrogen receptor alpha (ER-alpha) signaling pathway using the BG1 cell line (AID 743079); note: nearly all actives have a fitted effect of over 20% in size; note: potency is the fitted concentration of half-maximal effect
# [14] = qHTS assay to identify small molecule antagonists of the estrogen receptor alpha (ER-alpha) signaling pathway using the BG1 cell line (AID 743080; calls by dose curve;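 note: BG1 cells stimulated with 17beta-estradiol alongside compound; nearly all actives have a fitted effect of over 25% in size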; note: potency is the fitted concentration of half-maximal effect)
# Outline: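 Seeding, 24 h rest, compound transfer from DMSO, 17beta-estradiol addition, 21.5 h incubation, CellTiter-Fluor (30 min, 37 C), then ONE-Glo (30 min, room temperature): this sequence was run on BG1-Luc-4E2 reporter cells.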
# [15] = qHTS assay to identify small molecule antagonists of the thyroid receptor (TR) signaling pathway - cell viability counter screen (AID 743064); note: nearly all actives have a fitted effect of over 50% in size; note: potency is the fitted concentration of half-maximal effect
# Outline: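 In rat pituitary GH3.TRE-Luc reporter cells co-exposed to compound and 1 nM T3 for 23.5 h, cytotoxicity was assessed with CellTiter-Fluor in the same wells, read by fluorescence.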
# [16] = qHTS assay to identify small molecule antagonists of the thyroid receptor (TR) signaling pathway (AID 743065); note: nearly all actives have a fitted effect of over 55% in size; note: potency is the fitted concentration of half-maximal effect
# Outline: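 GH3.TRE-Luc rat pituitary cells carrying two TR response elements driving luciferase were plated for 4 h, given compound plus 1 nM T3 (final), and incubated 23.5 h at 37 C. ONE-Glo luminescence measured reporter inhibition; CellTiter-Fluor fluorescence tracked cytotoxicity.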
# [17] = biological target: Androgen receptor (Homo sapiens) (UniProt P10275); assay: qHTS assay to identify small molecule antagonists of the androgen receptor (AR) signaling pathway (AID 743035; active = well fitted inhibition curve with a large enough effect in the signal ratio in the repeat runs, not every such curve was filed as active; inconclusive = weak or mixed curves, or effect the other way; inactive = no such curve, though single readings can be large or run the other way; the % refers to the signal ratio)
# Outline: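 R1881 agonist challenge of a HEK293 UAS-beta-lactamase AR reporter line in the presence of compound (16 h, 37C); signal taken as FRET fluorescence after 2 h with LiveBLAzer B/G substrate at room temperature.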
# [18] = biological target: Androgen receptor (Homo sapiens) (UniProt P10275); assay: qHTS assay to identify small molecule agonists of the androgen receptor (AR) signaling pathway (AID 743036; active = well fitted activation curve with a large enough effect in the signal ratio in the repeat runs, with a control signal flat, not every such curve was filed as active; inconclusive = weak or mixed curves, or effect the other way; inactive = no such curve, though single readings can be large or run the other way; the % refers to the signal ratio)
# Outline: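 Cell-based FRET reporter assay: HEK293 line with a UAS-beta-lactamase construct, compounds added in DMSO, 16 h exposure at 37C, then 2 h substrate step at room temperature and fluorescence intensity read.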
# [19] = biological target: Androgen receptor (Homo sapiens) (UniProt P10275); assay: qHTS assay to identify small molecule agonists of the androgen receptor (AR) signaling pathway using the MDA cell line (AID 743040; note: nearly all actives have a fitted effect of over 20% in size)
# Outline: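 Agonist activity is measured as luciferase luminescence in human MDA-kb2 cells whose MMTV reporter responds to both AR and GR. Compounds in DMSO incubate 16 h at 37C, 0% CO2, and ONE-Glo is read after 30 min.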
# [20] = biological target: Androgen receptor (Homo sapiens) (UniProt P10275); assay: qHTS assay to identify small molecule antagonists of the androgen receptor (AR) signaling pathway using the MDA cell line (AID 743042; note: nearly all actives have a fitted effect of over 55% in size)
# Outline: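 MDA-kb2 cells (human breast carcinoma, stably carrying an MMTV-luciferase reporter responsive to AR and GR) were plated at 3,000 cells/well and preincubated 5 hr at 37C, then given compound plus R1881 agonist for 16 h. ONE-Glo luminescence was read.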
# Androgen receptor (Homo sapiens), sequence (P10275 whole entry, looked up): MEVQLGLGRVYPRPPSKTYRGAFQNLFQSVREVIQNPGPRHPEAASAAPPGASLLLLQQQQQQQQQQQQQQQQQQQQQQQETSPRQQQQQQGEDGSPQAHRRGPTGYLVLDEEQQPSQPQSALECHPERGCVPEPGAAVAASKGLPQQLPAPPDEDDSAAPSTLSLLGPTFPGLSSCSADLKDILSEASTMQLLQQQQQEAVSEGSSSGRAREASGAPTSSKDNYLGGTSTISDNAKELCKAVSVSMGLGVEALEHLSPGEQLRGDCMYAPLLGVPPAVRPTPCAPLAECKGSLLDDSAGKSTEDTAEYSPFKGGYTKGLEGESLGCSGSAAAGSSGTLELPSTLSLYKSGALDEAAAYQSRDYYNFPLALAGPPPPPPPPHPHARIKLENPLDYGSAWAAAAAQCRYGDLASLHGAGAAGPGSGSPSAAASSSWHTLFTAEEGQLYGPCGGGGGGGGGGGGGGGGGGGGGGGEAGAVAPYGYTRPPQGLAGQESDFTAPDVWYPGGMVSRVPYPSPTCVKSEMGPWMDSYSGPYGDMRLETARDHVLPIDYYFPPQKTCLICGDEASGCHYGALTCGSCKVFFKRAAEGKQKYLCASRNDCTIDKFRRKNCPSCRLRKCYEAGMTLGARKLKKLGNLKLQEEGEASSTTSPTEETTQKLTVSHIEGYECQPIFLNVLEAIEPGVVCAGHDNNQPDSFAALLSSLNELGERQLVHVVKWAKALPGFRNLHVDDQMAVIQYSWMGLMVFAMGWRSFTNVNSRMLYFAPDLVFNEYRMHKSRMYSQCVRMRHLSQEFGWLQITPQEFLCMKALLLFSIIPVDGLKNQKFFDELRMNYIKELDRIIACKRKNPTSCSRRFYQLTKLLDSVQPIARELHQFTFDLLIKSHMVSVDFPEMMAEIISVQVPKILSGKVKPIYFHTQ
# Estrogen receptor (Homo sapiens), sequence (P03372 whole entry, looked up): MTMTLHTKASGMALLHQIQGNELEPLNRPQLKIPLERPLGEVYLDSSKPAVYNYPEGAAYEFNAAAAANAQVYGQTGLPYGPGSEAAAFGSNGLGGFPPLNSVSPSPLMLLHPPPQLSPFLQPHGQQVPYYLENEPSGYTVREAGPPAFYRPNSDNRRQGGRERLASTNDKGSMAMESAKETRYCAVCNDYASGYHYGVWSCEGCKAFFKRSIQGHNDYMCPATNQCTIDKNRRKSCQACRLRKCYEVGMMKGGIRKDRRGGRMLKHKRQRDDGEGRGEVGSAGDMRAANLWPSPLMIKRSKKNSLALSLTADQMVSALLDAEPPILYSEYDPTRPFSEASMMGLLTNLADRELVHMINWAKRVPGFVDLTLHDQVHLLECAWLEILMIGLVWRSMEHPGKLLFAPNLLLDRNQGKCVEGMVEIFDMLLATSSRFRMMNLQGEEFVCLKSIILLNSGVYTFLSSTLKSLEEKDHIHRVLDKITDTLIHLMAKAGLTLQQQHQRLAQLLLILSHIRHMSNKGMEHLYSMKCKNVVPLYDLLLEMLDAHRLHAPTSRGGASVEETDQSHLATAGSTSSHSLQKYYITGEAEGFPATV
# Aromatase (Homo sapiens), sequence (P11511 whole entry, looked up): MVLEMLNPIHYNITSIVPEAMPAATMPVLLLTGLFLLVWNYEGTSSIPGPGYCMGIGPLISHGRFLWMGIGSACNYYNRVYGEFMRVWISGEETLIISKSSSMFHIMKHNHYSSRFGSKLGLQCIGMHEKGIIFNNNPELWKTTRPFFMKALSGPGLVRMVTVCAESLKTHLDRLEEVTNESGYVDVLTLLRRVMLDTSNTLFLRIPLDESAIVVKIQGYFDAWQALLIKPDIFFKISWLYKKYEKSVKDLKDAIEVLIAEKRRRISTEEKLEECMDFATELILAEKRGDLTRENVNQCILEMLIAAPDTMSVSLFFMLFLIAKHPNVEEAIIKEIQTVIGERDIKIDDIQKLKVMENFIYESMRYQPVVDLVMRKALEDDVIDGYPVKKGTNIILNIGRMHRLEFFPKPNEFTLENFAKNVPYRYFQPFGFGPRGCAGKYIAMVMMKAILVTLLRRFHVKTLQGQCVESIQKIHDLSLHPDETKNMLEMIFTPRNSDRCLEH
SMILES,Potency [1],Potency [2],Potency [3],Potency [4],Potency [5],Potency [6],outcome [7],Potency [8],Potency [9],Potency [10],Potency [11],Potency [12],Potency [13],Potency [14],Potency [15],Potency [16],outcome [17],outcome [18],outcome [19],outcome [20]
CC1CC(OC(=O)c2ccccc2O)CC(C)(C)C1 (stereo unspecified),inactive,inactive,inactive,inactive,inactive,inactive,inactive,inactive,inactive,inactive,,,,,,,,,,
CCCCCC/C=C/CCCCCCCC(=O)O,inactive,inactive,inactive,inactive,inactive,inactive,,inactive,inactive,inactive,inactive,inactive,30.7 µM (active) and inactive,inactive,,,,,,
CC#C[C@]1(O)CC[C@H]2[C@@H]3CCC4=CC(=O)CCC4=C3[C@@H](c3ccc(N(C)C)cc3)C[C@@]21C,5.35 µM (active),5.96 µM (active) and 30.6 µM (active),9.44 µM (active) and 48.6 µM (active),5.96 µM (active) and 21.7 µM (active),,,inactive,inactive,inactive,11.9 µM (active) and 30.6 µM (active),,inactive,,16.8 µM (active) and 68.6 µM (active),9.44 µM (active) and 34.4 µM (active),4.73 µM (active) and 24.3 µM (active),,,,
NCc1cccc(CN)c1,inactive,inactive,inactive,inactive,inactive,inactive,inactive,inactive,inactive,inactive,inactive,inactive,inactive,inactive,,inactive,,,,
CCOC(=O)/C=C\C(=O)OCC,inactive,inactive,inactive,inactive,inactive,inactive,,inactive,inactive,inactive,inactive,inactive,inactive,inactive,inactive,,,,,
CC1=C(/C=C/C(C)=C/C=C/C(C)=C/CO)C(C)(C)CCC1,inactive,28.8 µM (active),55.1 µM (active) and 36.2 µM (active),43.8 µM (active) and 25.7 µM (active),inactive,inactive,inactive,inactive,inactive,inactive and 28.8 µM (active),inactive,8.49 µM [inconclusive] (active) and inactive,944 nM (active) and inactive,15 µM (active) and 7.79 µM (active) and inactive,inactive,,,,,
CC(=O)[C@@]1(O)CC[C@H]2[C@@H]3CCC4=CC(=O)CC[C@]4(C)[C@H]3CC[C@@]21C,inactive,,inactive and 17.2 µM (active),24.3 µM (active),inactive,inactive,,inactive,inactive,,,,,,inactive,,,,,
O=C1N=C(O)CN1/N=C/c1ccc(-c2ccc([N+](=O)[O-])cc2)o1,inactive,61.1 µM (active),inactive and 68.6 µM (active),26.6 µM (active) and 27.3 µM (active),inactive,,inactive,inactive,48.6 µM (active),inactive,,,,,15 µM (active) and 30.6 µM (active),27.3 µM (active),,,,
CC(C)(C)C(=O)C1C(=O)c2ccccc2C1=O,inactive,60.5 µM (active) and 12.2 µM (active),inactive and 13.7 µM (active),13.7 µM (active),inactive,,inactive,inactive,,inactive,54.4 µM [inconclusive] (active) and 54.9 µM [inconclusive] (active),inactive,,,67.9 µM (active),,,,,
CCCCCCCCCC(=O)O,inactive,inactive,,61.2 µM (active) and inactive,inactive and 55 µM (active),inactive,inactive,inactive,inactive,inactive,,,,,inactive,inactive,inactive,inactive,inactive,inactive
NCCNCCNCCNCCN,inactive,inactive,,inactive,inactive,inactive,inactive,inactive,inactive,inactive,,,,,inactive,inactive,inactive,inactive,inactive,inactive
CC(=O)CCc1ccccc1,inactive,inactive,inactive,inactive,inactive,inactive,inactive,inactive,inactive,inactive,,,,,inactive,inactive,,,,
NC(=O)NNc1ccccc1,inactive,,,,inactive,inactive,inactive,inactive,inactive,inactive,,,,,inactive,inactive,,,,
O=c1c(-c2ccc(O)cc2)coc2cc(O)ccc12,inactive,,inactive,inactive,inactive,inactive,,,inactive,inactive,inactive,,,,,,,,inactive,inactive
O=S(=O)(Oc1ccc(Cl)cc1Cl)c1ccccc1,inactive,inactive,,inactive,inactive,inactive,inactive,inactive,inactive,inactive,inactive,7.9 µM [activator] (active) and 55 µM [activator] (active),19.7 µM (active) and 30.6 µM (active),,inactive,inactive,,,,
CC(C)(C)C1CCC(O)CC1 (stereo unspecified),inactive,inactive,inactive,inactive,inactive,inactive,inactive,inactive,inactive,inactive,inactive,inactive,inactive,inactive,,inactive,,,,
C=C(C)C(=O)OCCC[Si](OC)(OC)OC,,inactive,inactive,inactive,inactive,inactive,inactive,inactive,inactive,inactive,inactive,inactive,inactive,inactive,,inactive,,,,
C=C1CC[C@H](O)CC1=C/C=C1\CCC[C@]2(C)[C@@H]([C@H](C)/C=C/[C@H](C)C(C)C)CC[C@@H]12,,10.6 µM (active) and 13.6 µM (active) and 30.6 µM (active),12.1 µM (active) and 24.3 µM (active),13.3 µM (active) and 13.6 µM (active) and 27.3 µM (active),inactive and 43.3 µM (active),inactive,inactive,54.5 µM (active) and 54.9 µM (active),inactive,inactive and 61.1 µM (active),,,,,60.6 µM (active),26.6 µM (active) and 54 µM (active) and 54.5 µM (active),,,,
CCC(=O)O,inactive,inactive,inactive,inactive,inactive,inactive,,inactive,inactive,inactive,inactive,inactive,inactive,inactive,inactive,,,,,
CCCCCCCCCCC=CC1CC(=O)OC1=O (stereo unspecified),inactive,inactive,,inactive,inactive,inactive,inactive,inactive,inactive,,,,,,inactive,,,,,
CCCCCCOC(C)=O,inactive,inactive,54.5 µM (active),61.1 µM (active),inactive,inactive,,inactive,inactive,inactive,inactive,inactive,inactive,inactive,inactive,,,,,
OCC#CCO,inactive,inactive and 54.5 µM (active),inactive and 54.5 µM (active),inactive and 48.6 µM (active),inactive,inactive,inactive,,inactive,inactive,,,,,inactive,,,,,
O=C(c1ccc(O)cc1)c1ccc(O)cc1O,inactive,inactive,inactive,,inactive,inactive,inactive,inactive,inactive,inactive,,11.1 µM [inconclusive] (active) and 21.9 µM [inconclusive] (active),5.5 µM (active) and 9.69 µM (active),inactive,inactive,inactive,,,,
NCCc1ccc(O)c(O)c1,inactive,54.6 µM (active),15.4 µM (active),19.4 µM (active),inactive,,inactive,inactive,inactive and 54.6 µM (active),inactive,inactive,inactive,,,27.4 µM (active),48.7 µM (active),,,,
O=[N+]([O-])c1cc(N(CCO)CCO)ccc1NCCO,inactive,,,,inactive,,inactive,inactive,48.5 µM (active),,inactive,inactive,inactive,,61 µM (active),,inactive,inactive,inactive,
C[C@@H](O)[C@H]1C(=O)N2C(C(=O)O)=C(S[C@@H]3CN[C@H](C(=O)N(C)C)C3)[C@H](C)[C@H]12,inactive,inactive,,inactive,inactive,inactive,inactive,inactive,inactive,inactive,,,,,inactive,inactive,,,,
